Compounds with a hit are over-represented: about 11% of the library has one in this group of screens.
hNpr1 antagonist – Natriuretic polypeptide receptor (hNpr1) antagonism - Primary qHTS; Potency, µM (doses to about 46.3 µM), hits mostly inhibitors; AID 1347048, 2019; actives 1.6% (n = 76,000); HEK293 hNpr1 GloSensor cGMP, ANP-stimulated luminescence; calls by dose curve; also: nearly all actives have a fitted effect of over 60% in size
Target sequence (P16066 whole entry, looked up): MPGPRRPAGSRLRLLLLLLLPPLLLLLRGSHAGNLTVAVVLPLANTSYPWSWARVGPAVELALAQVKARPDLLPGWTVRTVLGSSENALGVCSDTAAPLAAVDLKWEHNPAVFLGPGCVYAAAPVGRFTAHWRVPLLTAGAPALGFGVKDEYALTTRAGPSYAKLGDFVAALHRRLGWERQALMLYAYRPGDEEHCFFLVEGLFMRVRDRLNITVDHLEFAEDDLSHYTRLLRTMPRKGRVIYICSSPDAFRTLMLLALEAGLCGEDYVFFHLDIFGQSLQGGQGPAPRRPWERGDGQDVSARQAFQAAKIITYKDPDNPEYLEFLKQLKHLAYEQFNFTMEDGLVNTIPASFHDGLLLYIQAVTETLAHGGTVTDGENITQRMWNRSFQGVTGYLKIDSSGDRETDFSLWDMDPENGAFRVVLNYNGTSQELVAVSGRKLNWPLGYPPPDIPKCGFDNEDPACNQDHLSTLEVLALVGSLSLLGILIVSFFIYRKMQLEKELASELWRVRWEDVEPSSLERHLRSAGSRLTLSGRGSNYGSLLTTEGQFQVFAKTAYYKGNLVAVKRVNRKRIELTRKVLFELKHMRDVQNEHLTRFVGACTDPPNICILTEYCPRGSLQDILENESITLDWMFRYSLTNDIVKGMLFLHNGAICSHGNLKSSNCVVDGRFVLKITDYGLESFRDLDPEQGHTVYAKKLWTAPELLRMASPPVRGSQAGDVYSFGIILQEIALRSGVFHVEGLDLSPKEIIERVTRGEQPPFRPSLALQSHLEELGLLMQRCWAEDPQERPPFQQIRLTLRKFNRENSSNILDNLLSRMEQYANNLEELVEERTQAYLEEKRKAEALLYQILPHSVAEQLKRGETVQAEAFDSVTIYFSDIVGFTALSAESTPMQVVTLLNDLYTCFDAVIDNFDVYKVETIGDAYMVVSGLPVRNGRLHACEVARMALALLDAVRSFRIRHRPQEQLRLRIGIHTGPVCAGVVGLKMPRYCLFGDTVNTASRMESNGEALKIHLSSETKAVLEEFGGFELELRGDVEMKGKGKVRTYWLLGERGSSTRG
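Compound pre-incubated 30 min at room temperature on GloSensor-loaded HEK293 cells stably carrying hNpr1 and the pGS-40F cGMP biosensor. Stimulation uses hNppA at 0.1 nM final; luminescence is taken at baseline and 20 min post-agonist.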
HEK cytotox – Cytotoxic Profiling in HEK 293 Cell Line of Diverse Libraries Using Quantitative High-Throughput Screening; HEK 293 viability, ATP luminescence (CellTiter-Glo), 48-72 h; Potency, µM (series often up to 115 µM), most hits filed as inhibitors; actives 6.6% (n = 94,000); AID 1345083, 2018; also: nearly all actives have a fitted effect of over 60% in size
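Viability of HEK 293 cells, plated at 250 cells/well, was judged by cellular ATP after compound treatment for 48 or 72 hr. Luminescence was imaged 10 min after CellTiter-Glo addition at room temperature.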
FLuc inh-1 – Firefly luciferase inhibition profiling of diverse chemical library using quantitative high-throughput screening | Luciferin 4-monooxygenase (Photinus pyralis), P08659 | purified P. pyralis luciferase, luminescence, biochemical | Potency, µM (highest dose often 115 µM), usual class: inhibitors | actives 2.5% (n = 76,000); also: nearly all actives have a fitted effect of over 65% in size
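Luminescence read by CCD imager after adding enzyme (10nM final) to wells holding compound, titrated in qHTS. Substrates 10uM each D-luciferin and ATP; buffer 50mM Tris acetate pH 7.5, 10mM Mg acetate, Tween-20, BSA.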
3T3 cytotox – Cytotoxic Profiling in NIH 3T3 Cell Line of Diverse Libraries Using Quantitative High-Throughput Screening; NIH 3T3 viability, CellTiter-Glo ATP luminescence, 48-72 h; Potency, µM (titrated, usually from 96.7 µM), usual class: inhibitors; actives 4.3% (n = 94,000); also: nearly all actives have a fitted effect of over 55% in size
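ATP-dependent luminescence (CellTiter-Glo) served as the viability signal for NIH 3T3 cells treated with compound for 48 or 72 hr at 37 °C.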
FLuc SDR -ATP – Firefly luciferase (FLuc-C-HiBiT) SDR gain of signal screen - without ATP. Purified FLuc-C-HiBiT, Nano-Glo HiBiT luminescence, no ATP. AID 1963318, 2024. actives 7.8% (n = 1,300). shares compounds with FLuc inh-1. Potency, µM (top dose mostly 32.7 µM), hits mostly activators; also: nearly all actives have a fitted effect of over 55% in size
FLuc SDR ATP – Firefly luciferase (FLuc-C-HiBiT) SDR gain of signal screen - plus ATP. shares compounds with FLuc inh-1. purified FLuc-C-HiBiT + ATP, HiBiT complementation luminescence. Potency, µM (series often up to 32.7 µM), most hits filed as activators. actives 8.7% (n = 1,300);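 also: signal reports ligand binding via conformational change of the enzyme rather than luciferase catalysis; nearly all actives have a fitted effect of over 55% in size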
FLuc inh-2 – Firefly luciferase (FLuc-C-HiBiT) enzymatic inhibition screen - Functional assay. shares compounds with FLuc inh-1. purified FLuc-C-HiBiT enzyme, luciferin luminescence. Potency, µM (titrated, usually from 32.7 µM), most hits filed as inhibitors. actives 42% (n = 1,300); also: nearly all actives have a fitted effect of over 70% in size
Hits are given with their value. Unless noted, calls follow the shape of the dose curve; as a rule, active = well fitted curve in the direction sought with a large enough effect; inconclusive = small, poorly fitted or top-dose-only effect, or another doubt; inactive = no such curve, though single readings can be large; an effect the other way counts as inactive or inconclusive.

How did CC(=O)N1CCc2ccc(C(=O)NC3CCCCCC3)cc21 do in these assays?
hNpr1 antagonist: 14µM; HEK cytotox: inconclusive; FLuc inh-1: 0.35µM; 3T3 cytotox: inconclusive; FLuc SDR -ATP: inconclusive; FLuc SDR ATP: 11µM; FLuc inh-2: 6.2µM

Results for Cc1ccc(C(=O)NCCn2ccn3nc(-c4ccc(C)cc4C)cc3c2=O)cc1 ?
hNpr1 antagonist: inactive; HEK cytotox: inactive; FLuc inh-1: inconclusive; 3T3 cytotox: inactive

What do the screens show for `Cn1cc(-c2cccc(COc3ccc4c(cnn4CC[S+](C)(=O)[O-])c3)c2)cn1`?
hNpr1 antagonist: inconclusive; HEK cytotox: inconclusive; FLuc inh-1: 5.6µM; 3T3 cytotox: inconclusive; FLuc SDR -ATP: inactive; FLuc SDR ATP: inconclusive; FLuc inh-2: inconclusive

What do the screens show for `Cc1nc(-c2ccccc2)n(Cc2cc(F)cc(F)c2)c(=O)c1CCO`?
hNpr1 antagonist: inactive; HEK cytotox: inconclusive; FLuc inh-1: inactive; 3T3 cytotox: inconclusive

How did COc1cccc(CN2Cc3nc(-c4ccncc4)ccc3OCC2=O)c1 do in these assays?
hNpr1 antagonist: inactive; HEK cytotox: inconclusive; FLuc inh-1: inactive; 3T3 cytotox: inconclusive

Results for CCNC(=O)N1CC(Oc2ccc(-c3nc(-c4ccccc4)no3)cc2)C1 ?
hNpr1 antagonist: 0.251µM; HEK cytotox: inconclusive; FLuc inh-1: 0.631µM; 3T3 cytotox: inactive; FLuc SDR -ATP: inactive; FLuc SDR ATP: inactive; FLuc inh-2: inconclusive

What do the screens show for `O=C1NCN(Cc2ccc(Cl)cc2)C12CCN([S+](=O)([O-])c1cccs1)CC2`?
hNpr1 antagonist: inactive; HEK cytotox: inactive; FLuc inh-1: inactive; 3T3 cytotox: inactive

Results for COc1ccc(Nc2nc(-c3ccccc3F)no2)cc1OC ?
hNpr1 antagonist: inconclusive; HEK cytotox: inconclusive; FLuc inh-1: 2.2µM; 3T3 cytotox: inconclusive; FLuc SDR -ATP: inactive; FLuc SDR ATP: inconclusive; FLuc inh-2: 3.5µM

How did COCC(=O)N1CCN(CCn2nc3n(c2=O)CCCC3)CC1 do in these assays?
HEK cytotox: inactive; 3T3 cytotox: inactive

What do the screens show for `COc1ccccc1-c1ccc(C(=O)N2CCC(NC(C)=O)CC2)cc1`?
HEK cytotox: inconclusive; 3T3 cytotox: inactive

What do the screens show for `CCn1cc(-c2ccc(Cl)cc2)cc1C(=O)O`?
hNpr1 antagonist: inactive; HEK cytotox: inactive; FLuc inh-1: inconclusive; 3T3 cytotox: inactive; FLuc SDR -ATP: inactive; FLuc SDR ATP: inactive; FLuc inh-2: inactive

How did Cc1ccc2nc(-c3ccc(N)cc3)sc2c1S(=O)(=O)O do in these assays?
FLuc SDR -ATP: inconclusive; FLuc SDR ATP: inconclusive; FLuc inh-2: 2.5µM

Results for Brc1ccc(-c2nc(-c3ccccn3)no2)o1 ?
FLuc SDR -ATP: inconclusive; FLuc SDR ATP: inconclusive; FLuc inh-2: 1.24µM

Screening data (PubChem BioAssay)
